One may read the inhibition as the drop in the measured response relative to a control, in per cent.

Out of some 290,000 compounds screened, about 3,000 (1%) were called active. Shown is part of a subset that was picked to be rich in actives. A number with no mark means an inactive call. No stated cut-off is given here; in the data, active means inhibition mostly above about 36% (no sharp cut-off); inactive means mostly below about 34%.

The assay is described as follows: inhibition of NOD1-driven NF-kB reporter – cell-based, luminescence, uHTS, primary screen (AID 1578).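 Further: HEK-293T reporter cells stimulated with the NOD1 agonist gamma-tri-DAP.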 The conditions noted are these: NOD1-driven NF-kB luciferase reporter cells, at 4 µM, active compounds read high.
For the compound `Cc1ccc(C(=O)NC(NCc2ccccc2)C(Cl)(Cl)Cl)cc1` (stereo unspecified), the inhibition was 5.2%. For the compound `CCC(=O)Nc1sc2c(c1C(N)=O)CCC2`, the inhibition was 0.4%. Then `COc1cccc(NC(C)C(=O)N2CC(C)OC(C)C2)c1` (stereo unspecified), with -26.3%.

As to `COc1cc2ncnc(NCc3cc(F)ccc3F)c2cc1OC`, the inhibition was 0.3%. The same measure for `O=C(CSCc1ccccc1)Nc1ccc(F)cc1F`: 7.2%; for `BrC(=C\c1ccccc1)/C=N/n1cnnc1`: 66.7% (active). Then `CC(C)(C)NCC(O)(c1ccc(Cl)cc1)c1ccc(Cl)cc1`, with -30.2%. The same measure for `C=CCc1ccc(O)c(-c2ccc(O)c(CC=C)c2)c1`: -6.9%. In the case of `COc1ccccc1NC(=O)C(CCS(C)(=O)=O)N1C(=O)c2ccccc2C1=O` (stereo unspecified), the inhibition is -3.2%.

As to `CC(C)C[C@H](N)c1nnc(SCc2ccc(Cl)cc2)o1`, the inhibition was 20.5% (active). Then `COc1ccc(OCc2cccc(C(=O)O)c2)cc1`, with 102% (active); and `CC1CCCCC1NC(=O)CCn1ccc2cc(S(=O)(=O)N3CCCC3)ccc21` (stereo unspecified), with 13.3%.

Regarding `Nc1[nH]c(N=NC(=O)c2ccc(Cl)cc2)c2ccccc12`, the inhibition is -25.6%. Then `CCC(C)c1ccc(OCC(=O)NNC(=O)C2CCCCC2)cc1` (stereo unspecified), with -4.3%; and `COc1ccccc1Nc1nc(-c2c(C)nc3ncccn23)cs1`, with 61.6% (active); and `CCOC(=O)/C(C#N)=C\C1=C(N2CCOCC2)CC(C)(C)OC1`, with -33.6%. For `Cc1ccc2c(c1)c(N=O)c(O)n2Cc1ccc(Cl)cc1`, the inhibition is 31.7%.

`CC(=O)N[C@@H](C)c1nc2ccccc2n1CCCN1CCN(c2nc(-c3ccc(C)cc3)cs2)CC1`: the inhibition is -3.9%. With `Cc1ccc(C(=O)NNC(=S)NC(=O)c2ccc(Cl)cc2)cc1`, the inhibition is 31.1%. Then `C(=C\c1ccncc1)/c1ccccc1`, with -7.3%; and `CC1(C)OC2OC(C(=O)N/N=C/c3ccccc3F)C3OC(C)(C)OC3C2O1` (stereo unspecified), with -13.7%. The same measure for `O=C1NCCc2c1[nH]c1c(Cl)ccc(Cl)c21`: 79.2% (active); for `Cc1c(NC(=O)c2ccc(N(Cc3ccccc3)S(C)(=O)=O)cc2)c(=O)n(-c2ccccc2)n1C`: -26.8%. Then `COc1ccc(N=CC2=C(O)c3ccccc3C2=O)cc1`, with 52.5%. In the case of `COc1ccc(CCNc2oc(COc3ccc(F)cc3)nc2C#N)cc1`, the inhibition is -48.1%.

In the case of `COc1ccc(Cl)cc1NC(=O)CN1C(=O)NC2(CCCC2)C1=O`, the inhibition is -8.5%. Then `COc1ccc(-c2cc(=O)oc3cc(OC(C)C(=O)O)ccc23)cc1` (stereo unspecified), with 29.6%; and `C[C@@H](O)C1NC(=O)[C@H](CCCCN)NC(=O)c2cc([N+](=O)[O-])cc(I)c2NCCC[C@@H](C(N)=O)NC1=O` (stereo partly specified), with -16%. The same measure for `CN=c1scc(-c2ccccc2Br)n1/N=C/c1ccc[nH]1`: 12.4%. In the case of `O=C(CCN1C(=O)/C(=C/c2ccc(F)cc2)SC1=S)Nc1cc([N+](=O)[O-])ccc1O`, the inhibition was -1.3%. The same measure for `O=C(CSCc1ccccc1)NNc1c(F)c(F)cc(F)c1F`: 34.4% (active); for `Cc1cccc(C(=O)NC(=O)Nc2c(C)cc(C)nc2C)c1`: -46.9%. Then `COc1cccc(-c2nc(-c3ccncc3)no2)c1`, with -5.3%; and `Cc1nccn1CCCNC(=O)C1CCC(=O)N(Cc2ccccc2F)C1` (stereo unspecified), with -13.5%; and `CC(=O)N[C@@H](C)C(=O)N1CCN(S(=O)(=O)c2ccc(Cl)cc2)CC1`, with -26%. For the compound `Cc1cc(C)n2nc(SCc3cccc(S(=O)(=O)N(C)C)c3)nc2n1`, the inhibition was 7.2%.

Consider `CCn1cc(C(=O)OCC(=O)c2cc(C)n(-c3ccccc3F)c2C)c(=O)c2ccc(C)nc21`, for which the inhibition is 10.8%. The same measure for `Cc1cc(C)c2c(N)c(C(=O)c3ccccc3)oc2n1`: 2%; for `CCOC(=O)CSc1ccc(-c2nc3cc(C)c(C)cc3[nH]2)cn1`: -40.2%. On to `COc1ccc(C#Cc2ccc3c(=O)c4ccccc4n(C)c3c2)cc1`, for which the inhibition is 25.7%. The same measure for `Cc1ccc(S(=O)(=O)N2CCCN(S(=O)(=O)C3CCS(=O)(=O)C3)CC2)cc1` (stereo unspecified): -14.1%; for `CC(=O)N(c1ccc(N(C(C)=O)S(=O)(=O)c2cccs2)cc1)S(=O)(=O)c1cccs1`: 3%. As for `CCOC(=O)/C(=N/Nc1ccccc1)N1CCCc2ccccc21`, the inhibition is 90.5% (active).

Consider `O=Cc1cn(CCC(=O)O)nc1-c1cccc2ccccc12`, for which the inhibition was -38.4%.

As to `O=[N+]([O-])c1ccccc1/C=N/Nc1nnc(-c2ccccc2)c(-c2ccccc2)n1`, the inhibition is -36.7%. Then `COc1cc2c(cc1OC)C(c1ccccc1)N(C(=O)c1ccco1)CC2` (stereo unspecified), with 3.6%.

In the case of `CC(C)N1C(=O)/C(=C\c2nc3ccccc3c(=O)[nH]2)c2ccccc21`, the inhibition was 105% (active). The same measure for `O=C(NCCOc1ccc(Cl)cc1)c1ccc2ccccc2n1`: -22.8%; for `Cc1nn(C)c(C(=O)Nc2ccc(Br)cc2F)c1Br`: 46%; for `Cc1ccc(-n2[nH]c(C)c(/C=N/NC(=O)c3cccc([N+](=O)[O-])c3)c2=O)cc1C`: 92.8% (active). Take `O=C(O)CN1C(=O)CSc2ccccc21`: the inhibition is 14.5%. The same measure for `O=C(Nc1ccc(Oc2cccnc2)cc1)C1CCN(Cc2ccc(F)cc2)CC1`: -7.5%; for `Cc1noc(NC(=O)c2ccc(Cl)c(Cl)c2)c1Cl`: 67.6% (active).

`CCOc1ccc(CCNC(=O)C2CCC(=O)N2C2CCCCC2)cc1OCC` (stereo unspecified): the inhibition is 6%. `Cc1ccc(C)c(NC(=O)CCN2CCCCC2)c1`: the inhibition was -14.7%. Then `Nc1cccc2c1C(=O)N(C(=O)/C=C/c1cccc(Br)c1)C2=O`, with 3.9%; and `CCOC(=O)C(=Cc1ccccc1OC)C(=O)OCC`, with 47.6% (active); and `O=C(C1CC1)N1N=C(c2ccncc2)CC1(O)C(F)(F)F` (stereo unspecified), with -21.3%.

In the case of `CCOC(=O)N1CCC(NC(=S)Nc2ccc3nc(N4CCN(C)CC4)cc(C)c3c2)CC1`, the inhibition is 3.9%.

Consider `CC(NC(=O)Cn1ncc(Cl)c(Cl)c1=O)C12CC3CC(CC(C3)C1)C2` (stereo unspecified), for which the inhibition is 87% (active).

As for `O=C(O)c1ccc(C(=O)C(=O)c2ccccc2)cc1`, the inhibition is -2.3%.

The values are drawn from PubChem BioAssay AID1578 (Sanford-Burnham Center for Chemical Genomics, 2009).
